# Reference: PMC7862700, “An all-to-all approach to the identification of sequence-specific readers for epigenetic DNA modifications on cytosine”
# How the values were obtained:
# Experiment in all cases: DAPPL (digital affinity profiling via proximity ligation, sequencing); 10 mM Tris-HCl pH 7.5, 50 mM NaCl, 1 mM DTT, 4% glycerol, room temperature, 30 min; GST-TFs on glutathione beads, 16-mer random dsDNA library, 0.1% formaldehyde crosslink after washing; high values mean tight binding
# ELK1 = target: T1, ELK1 (Homo sapiens, UniProt P19419 1-428); conditions: protein: recombinant; tags: N-terminal GST; dsDNA, one strand shown
# T1 sequence: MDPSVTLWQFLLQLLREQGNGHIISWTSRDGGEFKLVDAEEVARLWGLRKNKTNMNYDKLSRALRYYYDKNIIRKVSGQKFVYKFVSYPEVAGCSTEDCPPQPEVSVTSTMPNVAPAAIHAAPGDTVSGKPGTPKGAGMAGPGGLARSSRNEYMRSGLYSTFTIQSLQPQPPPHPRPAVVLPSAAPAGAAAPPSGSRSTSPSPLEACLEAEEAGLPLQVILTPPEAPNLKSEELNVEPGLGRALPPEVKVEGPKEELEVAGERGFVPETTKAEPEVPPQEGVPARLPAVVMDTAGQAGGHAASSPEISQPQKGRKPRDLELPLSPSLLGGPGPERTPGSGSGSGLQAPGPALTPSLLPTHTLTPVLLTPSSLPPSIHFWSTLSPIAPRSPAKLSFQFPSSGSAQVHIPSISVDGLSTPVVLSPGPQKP
# In short: (§1)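 In yeast, human transcription factors were expressed with a GST fusion, then pulled down on glutathione beads and given DNA barcodes. Pooled with a tag-only sample, they were exposed to 200 nmole of a 16-mer random double-stranded DNA library (Tris/NaCl/DTT/glycerol buffer, room temperature, 30 min), washed, crosslinked with 0.1% formaldehyde, proximity-ligated using BsaI/T4 ligase for 1 h at 37 °C, PCR-amplified and read on an Illumina NextSeq500. Each hexamer's frequency of reads for a factor, divided by the matching frequency for the tag-only sample, gives the binding signal.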
# ERG = target: T2, ERG (Homo sapiens, UniProt P11308 1-479); conditions: protein: recombinant; tags: N-terminal GST; dsDNA, one strand shown
# T2 sequence: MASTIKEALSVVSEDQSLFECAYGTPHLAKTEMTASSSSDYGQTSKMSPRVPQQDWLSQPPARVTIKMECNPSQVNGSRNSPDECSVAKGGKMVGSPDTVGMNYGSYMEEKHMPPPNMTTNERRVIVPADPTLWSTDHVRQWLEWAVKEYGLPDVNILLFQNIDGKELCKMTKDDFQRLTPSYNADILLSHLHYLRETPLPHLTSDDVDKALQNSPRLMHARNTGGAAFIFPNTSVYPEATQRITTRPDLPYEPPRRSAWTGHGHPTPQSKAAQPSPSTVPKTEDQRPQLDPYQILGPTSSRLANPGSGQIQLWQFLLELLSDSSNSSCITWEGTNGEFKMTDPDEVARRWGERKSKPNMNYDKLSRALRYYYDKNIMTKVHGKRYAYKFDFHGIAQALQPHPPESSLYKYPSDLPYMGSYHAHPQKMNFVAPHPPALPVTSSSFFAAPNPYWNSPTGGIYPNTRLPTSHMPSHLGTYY
# In short: as §1
# EHF = target: T3, EHF (Homo sapiens, UniProt Q9NZC4 1-300); conditions: protein: recombinant; tags: N-terminal GST; dsDNA, one strand shown
# T3 sequence: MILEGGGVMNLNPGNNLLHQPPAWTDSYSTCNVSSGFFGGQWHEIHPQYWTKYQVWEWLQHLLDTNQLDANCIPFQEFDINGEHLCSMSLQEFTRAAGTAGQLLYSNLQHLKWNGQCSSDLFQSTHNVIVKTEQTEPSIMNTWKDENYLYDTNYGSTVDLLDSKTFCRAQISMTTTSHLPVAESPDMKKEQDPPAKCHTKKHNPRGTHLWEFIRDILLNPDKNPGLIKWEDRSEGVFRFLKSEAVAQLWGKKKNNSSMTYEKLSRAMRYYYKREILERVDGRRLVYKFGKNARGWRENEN
# In short: as §1
# SPI1 = SPI1 (Homo sapiens, UniProt P17947 1-270); conditions: protein: recombinant; tags: N-terminal GST; dsDNA, one strand shown
# In short: as §1
# ELK3 = target: T4, ELK3 (Homo sapiens, UniProt P41970 1-407); conditions: protein: recombinant; tags: N-terminal GST; dsDNA, one strand shown
# T4 sequence: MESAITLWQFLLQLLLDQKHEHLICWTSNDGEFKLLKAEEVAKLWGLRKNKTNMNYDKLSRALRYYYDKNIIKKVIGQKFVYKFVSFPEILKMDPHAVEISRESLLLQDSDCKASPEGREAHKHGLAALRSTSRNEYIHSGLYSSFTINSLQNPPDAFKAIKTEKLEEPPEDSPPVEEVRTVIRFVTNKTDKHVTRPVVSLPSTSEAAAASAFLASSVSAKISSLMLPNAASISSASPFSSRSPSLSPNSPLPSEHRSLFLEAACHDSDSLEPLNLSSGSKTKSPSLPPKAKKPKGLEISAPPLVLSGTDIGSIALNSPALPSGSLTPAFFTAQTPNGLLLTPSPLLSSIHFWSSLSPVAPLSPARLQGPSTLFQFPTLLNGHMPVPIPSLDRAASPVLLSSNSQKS
# In short: as §1
# HSF1 = HSF1 (Homo sapiens, UniProt Q00613 1-529); conditions: protein: recombinant; tags: N-terminal GST; chain copies: 3; dsDNA, one strand shown
# In short: as §1
# SPIC = target: T5, SPIC (Homo sapiens, UniProt Q8N5J4 1-248); conditions: protein: recombinant; tags: N-terminal GST; dsDNA, one strand shown
# T5 sequence: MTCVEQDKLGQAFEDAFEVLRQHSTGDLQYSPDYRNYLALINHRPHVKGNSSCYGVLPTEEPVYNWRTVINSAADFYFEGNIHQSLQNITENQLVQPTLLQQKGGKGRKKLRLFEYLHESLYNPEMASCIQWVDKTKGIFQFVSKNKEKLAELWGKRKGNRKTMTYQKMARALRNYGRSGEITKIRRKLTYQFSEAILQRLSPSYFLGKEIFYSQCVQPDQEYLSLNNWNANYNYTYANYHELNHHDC
# In short: as §1
# ELF4 = ELF4 (Homo sapiens, UniProt Q99607 1-663); conditions: protein: recombinant; tags: N-terminal GST; dsDNA, one strand shown
# In short: as §1
# ETV2 = target: T6, ETV2 (Homo sapiens, UniProt O00321 1-342); conditions: protein: recombinant; tags: N-terminal GST; dsDNA, one strand shown
# T6 sequence: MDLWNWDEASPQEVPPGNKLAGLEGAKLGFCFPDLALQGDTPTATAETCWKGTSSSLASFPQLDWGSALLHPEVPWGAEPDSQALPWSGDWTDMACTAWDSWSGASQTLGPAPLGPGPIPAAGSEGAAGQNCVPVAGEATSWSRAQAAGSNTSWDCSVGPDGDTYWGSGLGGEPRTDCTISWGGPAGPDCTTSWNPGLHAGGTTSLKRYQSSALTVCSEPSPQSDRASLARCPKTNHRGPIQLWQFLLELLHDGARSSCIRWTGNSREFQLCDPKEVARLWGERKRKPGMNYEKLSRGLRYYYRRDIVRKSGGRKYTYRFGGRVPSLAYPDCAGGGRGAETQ
# In short: as §1
# ELF3 = target: T7, ELF3 (Homo sapiens, UniProt P78545 1-371); conditions: protein: recombinant; tags: N-terminal GST; dsDNA, one strand shown
# T7 sequence: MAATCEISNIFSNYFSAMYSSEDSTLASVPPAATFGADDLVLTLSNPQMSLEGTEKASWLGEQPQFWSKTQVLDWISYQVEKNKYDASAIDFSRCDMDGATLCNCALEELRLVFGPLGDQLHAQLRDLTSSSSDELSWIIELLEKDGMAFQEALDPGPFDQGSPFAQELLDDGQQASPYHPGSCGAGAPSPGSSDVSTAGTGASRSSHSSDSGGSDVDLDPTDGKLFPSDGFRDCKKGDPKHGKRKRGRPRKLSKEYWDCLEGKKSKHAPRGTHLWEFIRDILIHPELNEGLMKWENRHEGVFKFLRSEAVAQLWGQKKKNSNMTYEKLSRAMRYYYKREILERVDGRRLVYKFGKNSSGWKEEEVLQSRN
# In short: as §1
# CRX = CRX (Homo sapiens, UniProt O43186 1-299); conditions: protein: recombinant; tags: N-terminal GST; dsDNA, one strand shown
# In short: as §1
# ETV1 = ETV1 (Homo sapiens, UniProt P50549 1-477); conditions: protein: recombinant; tags: N-terminal GST; dsDNA, one strand shown
# In short: as §1
# ETV3L = target: T8, ETV3L (Homo sapiens, UniProt Q6ZN32 1-361); conditions: protein: recombinant; tags: N-terminal GST; dsDNA, one strand shown
# T8 sequence: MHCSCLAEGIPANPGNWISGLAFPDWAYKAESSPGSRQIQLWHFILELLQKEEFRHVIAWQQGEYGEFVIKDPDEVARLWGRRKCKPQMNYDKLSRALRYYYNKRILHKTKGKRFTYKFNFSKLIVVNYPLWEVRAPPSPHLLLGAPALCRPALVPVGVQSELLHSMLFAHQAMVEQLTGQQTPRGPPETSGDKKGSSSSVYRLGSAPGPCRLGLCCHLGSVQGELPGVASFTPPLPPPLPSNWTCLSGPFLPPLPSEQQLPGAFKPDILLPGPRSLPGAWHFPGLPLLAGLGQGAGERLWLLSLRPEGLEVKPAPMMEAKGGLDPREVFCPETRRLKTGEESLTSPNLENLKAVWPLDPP
# In short: as §1
# SPDEF = target: T9, SPDEF (Homo sapiens, UniProt O95238 1-335); conditions: protein: recombinant; tags: N-terminal GST; dsDNA, one strand shown
# T9 sequence: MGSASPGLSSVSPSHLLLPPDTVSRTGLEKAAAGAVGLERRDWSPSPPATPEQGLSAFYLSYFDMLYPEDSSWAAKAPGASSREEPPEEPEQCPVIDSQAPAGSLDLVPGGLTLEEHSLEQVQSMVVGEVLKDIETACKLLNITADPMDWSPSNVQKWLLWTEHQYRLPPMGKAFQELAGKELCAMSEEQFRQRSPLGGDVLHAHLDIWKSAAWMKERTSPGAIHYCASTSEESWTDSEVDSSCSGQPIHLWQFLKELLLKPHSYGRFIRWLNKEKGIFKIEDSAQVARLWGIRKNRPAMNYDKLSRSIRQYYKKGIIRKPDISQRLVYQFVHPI
# In short: as §1
# HSF1, sequence (Q00613 whole entry): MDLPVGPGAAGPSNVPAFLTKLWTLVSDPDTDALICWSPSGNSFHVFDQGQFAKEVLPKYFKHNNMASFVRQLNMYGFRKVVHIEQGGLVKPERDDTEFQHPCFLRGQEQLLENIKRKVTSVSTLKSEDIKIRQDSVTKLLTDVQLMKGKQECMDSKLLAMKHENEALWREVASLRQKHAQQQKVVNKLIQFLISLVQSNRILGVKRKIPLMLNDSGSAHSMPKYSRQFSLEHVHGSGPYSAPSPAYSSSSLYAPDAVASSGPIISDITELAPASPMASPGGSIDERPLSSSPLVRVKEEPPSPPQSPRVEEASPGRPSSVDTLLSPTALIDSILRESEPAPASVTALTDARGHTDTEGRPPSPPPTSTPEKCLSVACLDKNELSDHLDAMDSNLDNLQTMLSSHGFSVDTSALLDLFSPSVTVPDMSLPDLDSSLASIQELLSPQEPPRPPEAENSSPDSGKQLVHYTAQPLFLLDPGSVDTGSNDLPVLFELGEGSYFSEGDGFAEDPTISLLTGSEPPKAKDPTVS
# CRX, sequence (O43186 whole entry): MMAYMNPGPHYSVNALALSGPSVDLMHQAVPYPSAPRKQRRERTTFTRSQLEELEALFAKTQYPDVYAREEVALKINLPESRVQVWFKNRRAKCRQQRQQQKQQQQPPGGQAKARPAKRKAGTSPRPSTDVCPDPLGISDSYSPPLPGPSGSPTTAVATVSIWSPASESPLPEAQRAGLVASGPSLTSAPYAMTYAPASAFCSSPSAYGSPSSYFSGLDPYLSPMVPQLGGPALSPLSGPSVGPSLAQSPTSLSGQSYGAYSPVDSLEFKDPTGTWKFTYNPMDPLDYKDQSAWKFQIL
# ETV1, sequence (P50549 whole entry): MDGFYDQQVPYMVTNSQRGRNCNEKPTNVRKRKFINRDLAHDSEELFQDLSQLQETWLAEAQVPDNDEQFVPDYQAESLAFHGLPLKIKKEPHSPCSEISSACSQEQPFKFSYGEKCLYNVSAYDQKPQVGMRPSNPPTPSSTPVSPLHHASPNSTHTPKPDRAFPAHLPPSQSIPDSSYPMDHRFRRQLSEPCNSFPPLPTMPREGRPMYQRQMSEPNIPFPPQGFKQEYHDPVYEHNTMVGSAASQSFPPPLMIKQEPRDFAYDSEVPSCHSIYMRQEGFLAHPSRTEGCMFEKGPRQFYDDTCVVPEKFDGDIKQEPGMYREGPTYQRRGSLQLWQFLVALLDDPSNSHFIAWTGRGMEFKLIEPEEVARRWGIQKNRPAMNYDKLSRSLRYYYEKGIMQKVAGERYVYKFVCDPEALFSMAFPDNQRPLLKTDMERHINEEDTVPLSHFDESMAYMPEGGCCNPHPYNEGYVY
# ELF4, sequence (Q99607 whole entry): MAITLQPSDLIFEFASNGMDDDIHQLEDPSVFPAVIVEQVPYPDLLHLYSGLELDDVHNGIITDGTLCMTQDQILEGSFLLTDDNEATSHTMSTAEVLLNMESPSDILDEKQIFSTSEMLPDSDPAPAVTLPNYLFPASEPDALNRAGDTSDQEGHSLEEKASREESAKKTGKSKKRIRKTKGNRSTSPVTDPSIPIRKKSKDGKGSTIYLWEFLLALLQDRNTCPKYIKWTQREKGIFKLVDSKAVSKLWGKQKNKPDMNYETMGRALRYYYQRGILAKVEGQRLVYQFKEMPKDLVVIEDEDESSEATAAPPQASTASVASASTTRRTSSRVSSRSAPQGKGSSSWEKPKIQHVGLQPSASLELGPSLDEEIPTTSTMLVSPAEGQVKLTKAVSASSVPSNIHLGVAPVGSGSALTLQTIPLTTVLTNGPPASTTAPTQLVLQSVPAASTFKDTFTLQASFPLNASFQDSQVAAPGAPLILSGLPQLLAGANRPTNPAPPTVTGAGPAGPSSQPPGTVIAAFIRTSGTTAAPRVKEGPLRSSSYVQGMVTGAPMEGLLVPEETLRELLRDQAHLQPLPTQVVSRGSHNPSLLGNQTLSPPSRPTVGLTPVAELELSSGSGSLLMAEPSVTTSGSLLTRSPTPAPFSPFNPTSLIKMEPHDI
sequence,measurement,setting,value
TGGATC,binding signal,ELK1,"1.01 fold enrichment (6-mer frequency, TF over GST control)"
same,binding signal,ERG,"1.02 fold enrichment (6-mer frequency, TF over GST control)"
same,binding signal,EHF,"1 fold enrichment (6-mer frequency, TF over GST control)"
same,binding signal,SPI1,"1.03 fold enrichment (6-mer frequency, TF over GST control)"
same,binding signal,ELK3,"1.09 fold enrichment (6-mer frequency, TF over GST control)"
same,binding signal,HSF1,"1.16 fold enrichment (6-mer frequency, TF over GST control)"
same,binding signal,SPIC,"1.11 fold enrichment (6-mer frequency, TF over GST control)"
same,binding signal,ELF4,"1.02 fold enrichment (6-mer frequency, TF over GST control)"
same,binding signal,ETV2,"1.03 fold enrichment (6-mer frequency, TF over GST control)"
same,binding signal,ELF3,"1.06 fold enrichment (6-mer frequency, TF over GST control)"
same,binding signal,CRX,"1.15 fold enrichment (6-mer frequency, TF over GST control)"
same,binding signal,ETV1,"1.01 fold enrichment (6-mer frequency, TF over GST control)"
same,binding signal,ETV3L,"1.12 fold enrichment (6-mer frequency, TF over GST control)"
same,binding signal,SPDEF,"1.09 fold enrichment (6-mer frequency, TF over GST control)"
TCCGAG,binding signal,HSF1,"1.03 fold enrichment (6-mer frequency, TF over GST control)"
CGAAGA,binding signal,HSF1,"1.19 fold enrichment (6-mer frequency, TF over GST control)"
